Assay outcomes deposited in PubChem BioAssay by The Scripps Research Institute Molecular Screening Center.
TEAD-YAP block = TEAD-YAP interaction inhibition, primary screen, TEAD-YAP interaction inhibitor project, luminescence, HEK-TIYL cells; TEAD-Gal4/YAP UAS-luciferase luminescence; inhibition, % at 9.12 µM; AID 1259422, 2018; hit rate 1.4% among 640,000; in the data active = inhibition above about 32%;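 also: 0% = median of test compound wells and 100% = reference inhibitor wells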
GPR151 activ = activators of human GPR151, primary screen, cell-based, PathHunter beta-arrestin, luminescence | PathHunter beta-arrestin GPR151 cells | activation, % at 11.2 µM | G-protein coupled receptor 151 (Homo sapiens), Q8TDV0 | AID 1508602, 2020 | hit rate 1% among 650,000; in the data active = activation above about 4.9%;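 also: 0% = median of compound wells and 100% = cells with positive control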
Target sequence (Q8TDV0 whole entry, looked up): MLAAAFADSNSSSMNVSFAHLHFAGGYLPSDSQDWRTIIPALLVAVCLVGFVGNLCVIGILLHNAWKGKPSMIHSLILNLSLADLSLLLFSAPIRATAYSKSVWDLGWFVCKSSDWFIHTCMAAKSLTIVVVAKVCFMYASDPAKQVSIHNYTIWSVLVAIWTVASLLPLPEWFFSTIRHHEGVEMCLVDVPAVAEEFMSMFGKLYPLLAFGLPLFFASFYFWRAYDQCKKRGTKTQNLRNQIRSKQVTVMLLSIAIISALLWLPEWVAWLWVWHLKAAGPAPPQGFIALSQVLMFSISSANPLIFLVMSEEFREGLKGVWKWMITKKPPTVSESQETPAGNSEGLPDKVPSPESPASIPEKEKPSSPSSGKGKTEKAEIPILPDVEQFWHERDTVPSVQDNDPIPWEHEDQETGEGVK
FBW7 act = FBW7 E3 ligase activators, primary screen, biochemical, AlphaScreen, human | F-box/WD repeat-containing protein 7 (Homo sapiens), Q969H0 | AlphaScreen FBW7–phospho-cyclin E peptide binding, activator screen | normalized activity (activation), % at 26.1 µM | hit rate 0.13% among 650,000; in the data active = normalized activity above about 1.9%;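 also: purified mutant Fbw7 with reduced substrate affinity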
MITF primary = MITF inhibitors, primary screen, biochemical, AlphaScreen, human; Microphthalmia-associated transcription factor (Homo sapiens), O75030; AlphaScreen MITF homodimerization, bead proximity signal; inhibition, % at 2.6 µM; hit rate 0.91% among 650,000; AID 1259374, 2018; in the data active = inhibition above about 50%;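 also: 0% = vehicle wells with protein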
Starred values were filed as active, the others as inactive. In the library only some 3.5% were active in any assay of this set; here they are far more common.

SMILES	TEAD-YAP block	GPR151 activ	FBW7 act	MITF primary
O=C1CC(c2ccc3c(c2)OCO3)Sc2nc3ccccc3n21 (stereo not given)	76*	-1	0	-3
CCn1cc(/C=C/C(=O)c2ccc(O)cc2)c(C)n1	86*	0	0	7
C=CCc1ccccc1OCC(=O)N/N=C/c1ccc([N+](=O)[O-])cc1	33*	1	0	15
CCOC(=O)c1cnc2c(OC)cccc2c1NCc1ccco1	46*	-1	0	-5
Cc1ccc2ccc(C(Nc3ccccn3)c3cccnc3)c(O)c2n1 (stereo not given)	10	-1	0	1
CCOC(=O)c1ccc(NC(=O)CN2C(=O)CC(C)(C)S(=O)(=O)c3ccccc32)cc1	22	-1	5.2*	5
CC(C)(C)c1ccc2c(c1)C1c3ccc(C(C)(C)C)cc3C2C2C(=O)N(c3ccc(Oc4ccc(Br)cc4)cc3)C(=O)C12 (stereo not given)	-1	0	0	-14
c1cc2c(cc1CN1CCN(c3nc(NC4CC4)c4ncn(C5CCCCC5)c4n3)CC1)OCO2	3	0	0	14
COc1cc(-c2cnc3c(Nc4ccc(Cl)cc4)nccn23)cc(OC)c1OC	4	0	0	-9
C/C(=N\NC(=O)c1ccc(CN2c3cccc4cccc(c34)S2(=O)=O)cc1)c1ccco1	-2	2	0	4
O=C(NN=C1CCCCC1)c1n[nH]c2c1CCC2	57*	-1	0	18
CCOc1ccc(-c2cn3c4ccccc4n(CCN(CC)CC)c3n2)cc1	-10	0	1	16
COCCNC(=O)c1ccc2c(=O)n(Cc3ccco3)c(SCC(=O)N3CCN(c4ccccc4)CC3)nc2c1	28	0	0	-7
COc1ccc(/C=C(/C#N)c2nc3c(s2)CC(C)CC3)cc1 (stereo not given)	-12	1	0	7
CC1Cc2ccccc2N1C(=O)CN1CCc2ccccc2C1 (stereo not given)	12	-2	0	17
CCCc1cc(N2CCN(c3ccc(OC)cc3)CC2)n2cnnc2n1	42*	0	0	-5
CCc1c(C)nc2cc(-c3ccc(OC)c(OC)c3)nn2c1NCCO	-29	0	0	-2
CCCC(=O)Nc1nnc(-c2ccc(C)cc2)s1	-3	-1	0	6
CC(=O)c1ccc(N=c2oc3cc(O)ccc3cc2C(N)=O)cc1	60*	-2	0	-5
CCOc1ccc2cc(S(=O)(=O)N(CC)CC)ccc2c1	4	0	0	12
Cc1ccc(COC(=O)c2ccc3ncsc3c2)cc1	-66	-3	0	18
CCN1/C(=C/c2ccc3ccccc3[n+]2CC)Sc2ccc(OC)cc21	90*	1	0	18
Cc1ccc(S(=O)(=O)Nc2ccccc2C(=O)Nc2nc(-c3ccc(Br)s3)cs2)cc1	53*	1	0	-5
Cn1cc(-c2ccc3cnc(Nc4ccc(-n5cnc(N6CCCC(O)C6)n5)cc4)nc3c2)cn1 (stereo not given)	90*	-3	0	2
CC(=O)c1ccc(-c2ccc(N)c(C(=O)c3ccccc3)c2)cc1	58*	0	0	-5
SMILES	TEAD-YAP block	GPR151 activ	FBW7 act	MITF primary
CCCCC1(CC)NC(=S)N(c2ccccc2)N1 (stereo not given)	-5	0	0	-11
CCCNc1nc(Nc2cc(OC)c(OC)c(OC)c2)nc2nc[nH]c12	39*	0	0	16
Cc1ccc2nc(=S)nc(-c3ccccc3)n2c1	70*	1	0	-6
CCCC(CCn1c(C)[n+](CC)c2ccc(C#N)cc21)S(=O)(=O)O (stereo not given)	14	-1	1.9*	9
COc1ccc(-c2cc(-c3ccccc3)nc(SCC(=O)NC3CC3)c2C#N)cc1	12	0	0	-3
COc1cc(/C=N/O)ccc1OCc1ccccc1F	38*	-4	0	-13
NC(=O)Cn1cnc2scc(-c3cccc([N+](=O)[O-])c3)c2c1=O	-15	0	0	0
CCN(CC)C(=O)C1CCCN(c2nc(NCCN(C(C)C)C(C)C)c3ncn(C(C)C)c3n2)C1 (stereo not given)	11	2	0	-6
CCOC(=O)c1sc2nc(SCC(=O)N3CCCc4ccccc43)n(CCc3ccc(Cl)cc3)c(=O)c2c1C	-5	-1	1	0
CN=C(C)c1c(O)c2ccccc2oc1=O	9	0	0	-22
O=C(N/N=C/c1cccc(O)c1O)c1ccc(O)cc1	-9	-1	-1	57*
CC(C(=O)Nc1ccc(F)c(F)c1F)N1CCNC(=O)C1 (stereo not given)	-1	0	0	-3
CCOC(=O)CN1C(=O)C(C)Oc2ccccc21 (stereo not given)	0	2	0	-1
CC(=O)N1c2ccc(-c3csc(NC(=O)c4ccncc4)n3)cc2CC1C (stereo not given)	68*	0	0	-9
CC1CCN(Cc2cc([N+](=O)[O-])c(O)c3ncccc23)CC1	-5	-1	-1	42
Cc1ccnc(NC(c2ccccn2)c2ccc3cccnc3c2O)c1 (stereo not given)	71*	-1	-1	70*
CC(C)C(=O)Nc1nnc(S(=O)(=O)N(C)c2ccccc2)s1	-8	2	0	-1
O=[N+]([O-])c1ccccc1S(=O)(=O)NCc1ccc(Cl)cc1Cl	-12	1	0	9
O=C(C(=O)N1CCN(Cc2ccc3c(c2)OCO3)CC1)N1CCN(Cc2ccc3c(c2)OCO3)CC1	2	-2	1	-11
CC(=O)Nc1ccc(Nc2nc(-c3c(C)nc4ccccn34)cs2)cc1	50*	0	0	-6
O=C(N/N=C/c1cc2c3c(c1O)CCCN3CCC2)c1ccncc1	75*	0	-1	66*
CC(=O)c1ccc(OCCN2CCCCC2)cc1	-3	0	0	32
COc1ccc(S(=O)(=O)Nc2cccc(N(C)S(C)(=O)=O)c2)c(Cl)c1Cl	9	-2	0	5
COc1ccccc1COCC(O)CNCCc1ccc(C(F)(F)F)cc1 (stereo not given)	5	3	0	12
COc1ccc(CC2(CO)CCN(Cc3cccnc3)CC2)cc1	6	1	0	-5
CN=c1nc(-c2ccccc2)n(-c2ccccc2)s1	-7	0	0	2
Cc1cccc(Cn2cc(SCC(=O)NCc3ccco3)c3ccccc32)c1	36*	3	0	-4
Nn1c(SCC(=O)c2ccc(O)cc2O)nnc1-c1cc(Cl)ccc1Cl	42*	2	0	-5
C/C(=N\N)c1ccc2c(c1)-c1ccccc1C2	-4	0	0	11
